About 3,900 (1.3%) of roughly 310,000 compounds were called active.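 How the source made its calls: active means calcium-response B-score plate-corrected more than 3 library SD below zero, starting fluorescence within 5 deviations, no agonist response on first addition; inactive means the rest.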 Shown is part of a subset that was picked to be rich in actives.

Our source for the B-score values is PubChem BioAssay AID588676 (Johns Hopkins Ion Channel Center, 2011).

In the test the target is Mas-related G-protein coupled receptor member X1 (Homo sapiens) (UniProt Q96LB2). Description: antagonists of human MrgX1 receptor, primary screen, HEK293 cells, Fluo-4 calcium flux (AID 588676).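 On B-score: peak minus trough fluorescence over baseline after final BAM8-22 challenge near maximal dose.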 The note with it: Fluo-4, BAM8-22 antagonism, at 10 µM; hits give low values. (A change in cytosolic calcium serves as a functional read-out for many receptors and channels.)
Chain of Mas-related G-protein coupled receptor member X1 (Homo sapiens) (Q96LB2 whole entry, looked up): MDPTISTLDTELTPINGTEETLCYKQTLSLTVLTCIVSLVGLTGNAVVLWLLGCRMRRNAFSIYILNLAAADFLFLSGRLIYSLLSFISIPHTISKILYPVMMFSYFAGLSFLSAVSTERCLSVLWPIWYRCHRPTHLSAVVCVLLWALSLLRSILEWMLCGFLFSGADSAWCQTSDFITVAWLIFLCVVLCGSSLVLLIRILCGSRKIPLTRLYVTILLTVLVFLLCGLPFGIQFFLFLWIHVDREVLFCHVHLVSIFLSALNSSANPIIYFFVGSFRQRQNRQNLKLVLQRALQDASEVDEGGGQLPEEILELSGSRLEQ
In the case of `COc1ccccc1OCC(=O)Nc1ccccc1C(=O)NC1CC1`, the B-score result is “inactive”.
As for `Cc1ccccc1N1CCN(S(=O)(=O)c2ccc3ccccc3c2)CC1`, the entry is “inactive”.
Consider `Cc1cc(Cl)ccc1NC(=S)NCCCN1CCCC1=O`, for which the B-score entry was “inactive”.
For `COCc1nnc(NC(=O)c2ccc3c(c2)OCO3)s1` the value was -5.8 (active); for `O=C(Cc1ccccc1)Nc1cccc(NC(=O)c2ccccc2)c1`, “inactive”; for `CC(C)(C)NC(=O)NC(=O)COC(=O)C1(C)CC1(Cl)Cl` (stereo not given), “inactive”.
Consider `CCCCN(C1CCS(=O)(=O)C1)S(=O)(=O)c1ccc(C(C)C)cc1` (stereo not given), for which the B-score entry is “inactive”.
As for `COc1ccc(C(=O)NCc2nnc(SCC(=O)NC3=NCCS3)n2C)cc1`, the entry is “inactive”; as for `COc1ccc(-n2c(SCC(=O)NCc3ccco3)nnc2-c2c[nH]c3ccccc23)cc1`, -6.52 (active); as for `COc1ccc(C)cc1Nc1nc(C)nc2c1oc1ccccc12`, “inactive”.
As for `CC(=O)c1c(C)[nH]c(C(=O)NCCCN2CCCC2)c1C`, the entry is “inactive”; as for `Cc1ccc(C(=O)N2CC(=O)Nc3ccc(F)cc3C2c2ccc(F)cc2)cc1` (stereo not given), “inactive”.
As for `O=c1cc(CO)oc(C(Nc2cccc([N+](=O)[O-])c2)c2ccccn2)c1O` (stereo not given), the figure is -4.59 (active).
Consider `Cc1c(NC(=O)CCC2CCCCC2)cc(C(=O)N2CCOCC2)cc1[N+](=O)[O-]`, for which the B-score result was “inactive”.
For `O=C(NNc1ccccc1Cl)C(O)(c1cccc(C(F)(F)F)c1)c1cccc(C(F)(F)F)c1` the value was “inactive”.
For `O=c1cc(CSc2ccccn2)nc(N2CCN(c3ccccc3)CC2)[nH]1` the value was -4.82 (active); for `CCN(CC(=O)Nc1cc(Cl)ccc1C)C(=O)CSCc1ccc(C)cc1`, “inactive”; for `CC(Sc1cccc[n+]1[O-])C(=O)Nc1cccc(S(=O)(=O)N2CCOCC2)c1` (stereo not given), “inactive”.
For `N#CC1=C(N)Oc2c(sc3ccccc23)C1c1ccco1` (stereo not given) the value was -4.64 (active).
`O=C(c1cccs1)C1C(c2ccc(Br)cc2)NC(=S)NC1(O)C(F)(F)F` (stereo not given): the B-score was -6.04 (active).
As for `Cc1cc([N+](=O)[O-])ccc1NCc1cccc([N+](=O)[O-])c1`, the B-score entry is “inactive”.
As for `CCn1c(COc2cccc(OC)c2)nnc1SCC(=O)N1CCOCC1`, the B-score result is “inactive”.
For `COc1ccc(-c2[nH]nc(-c3ccccc3)c2-c2nc3ccccc3[nH]2)cc1` the value was “inactive”; for `Cc1ccc2oc(=O)c3cnn(CC(=O)N(Cc4ccco4)C4CCCCC4)c3c2c1`, “inactive”.
As for `Cc1cccc(-n2c(Cc3cc(=O)[nH]c(=O)[nH]3)nnc2SC(C)C)c1`, the figure is -6.63 (active); as for `Cc1c(C)c(C)c(S(=O)(=O)NCCc2ccccn2)c(C)c1C`, “inactive”.
As for `CCOc1ccc(NC(=O)c2ccc(NC(=O)COC(=O)c3ccc(NC(=O)CC#N)cc3)cc2)cc1`, the entry is “inactive”.
On to `CCSc1nsc(NC(=O)Nc2cccc(C(C)=O)c2)n1`, for which the B-score was -6.91 (active).
`Cc1ccc2nc(-c3ccc(NC(=O)c4cccnc4)cc3)oc2c1`: the B-score was -5.36 (active).
For `O=C(NCCCN1CCCC1=O)c1cccc(S(=O)(=O)NCc2ccccc2)c1` the value was “inactive”; for `C=CCN1CC(C)/C(=N\O)CC1C` (stereo not given), “inactive”.
As for `COc1ccc(NC(=O)c2sc3nc(C)nc(N4CCN(c5ccccn5)CC4)c3c2C)c(OC)c1`, the entry is “inactive”; as for `CC(C)CCC(C)NC(=O)c1ccc2nccnc2c1` (stereo not given), “inactive”.
For `S=C(NCc1ccc(Cl)cc1)NC12CC3CC(CC(C3)C1)C2` the value was -5.44 (active); for `O=[N+]([O-])c1ccc2c(c1)C(N1CCOCC1)/C(=C/C1(O)CCCCC1)O2` (stereo not given), “inactive”.
Turning to `COc1ccc(Cl)cc1NC(=O)CNc1ccccc1F`, the B-score entry is “inactive”.
`O=C1CCC(C(=O)N2CCN(c3ccccc3Cl)CC2)CN1CC1CCCCC1` (stereo not given): the B-score result was “inactive”.
For `Cc1ccc(C(=O)COC(=O)CCN2C(=O)C3C4CC(C(Br)C4Br)C3C2=O)cc1` (stereo not given) the value was -9.31 (active); for `CCCCC(O)(CCCC)C(=O)NN(C(=O)CCl)c1ccccc1`, “inactive”.
As for `COc1cc(OC)c(OC)cc1/C=N/Nc1ncnc2c1[nH]c1ccc(C)cc12`, the entry is “inactive”; as for `COc1ccc(Nc2nc(-c3cccnc3)nc3ccccc23)cn1`, “inactive”.
For `Cc1cccc(NC(=O)Cn2c(=O)n(Cc3ccccc3)c(=O)c3c(C)c(C)sc32)c1` the value was “inactive”.
Take `CC1(C)C(C=C(Cl)Cl)C1C(=O)NC(O)C(=O)c1ccccc1` (stereo not given): the B-score entry was “inactive”.
For `C=CCn1c(=NC(=O)c2cccs2)sc2cc(NC(C)=O)ccc21` the value was “inactive”; for `COc1ccc(C2/C(=C(/O)c3ccc4c(c3)CC(C)O4)C(=O)C(=O)N2Cc2ccncc2)cc1` (stereo not given), “inactive”.
On to `COC(=O)COc1ccc(S(=O)(=O)Nc2ccc(NC(C)=O)cc2)cc1`, for which the B-score entry is “inactive”.
Turning to `COc1cc(CN2CCNC(=O)C2CC(=O)NCCc2ncccc2C)cc(OC)c1` (stereo not given), the B-score entry was “inactive”.
For the molecule `Cc1c(S(=O)(=O)NC(C)c2ccccc2)c(=O)n(C)c(=O)n1C` (stereo not given), the B-score entry was “inactive”.
As for `COc1ccc(-c2cc(C(F)(F)F)nc(SCCC(=O)NCc3ccco3)n2)cc1`, the entry is “inactive”.
For `CCOCCCN1C(=O)C2C(C(=O)Nc3ccc(OCC)cc3)C3C=CC2(O3)C1C(=O)NC1CCCCC1` (stereo not given) the value was “inactive”; for `COc1cccc(CCNC(=O)COc2cccc3c2OC(C)(C)C3)c1`, -5.36 (active); for `O=C(CSc1nnc(-c2c[nH]c3ccccc23)n1-c1ccc(F)cc1)NCc1ccco1`, “inactive”.
As for `COc1ccc(N2CCN(C(=O)CN3C(=O)COc4ccccc43)CC2)cc1`, the entry is “inactive”; as for `O=C(O)CN1CCN(C(c2ccccc2)c2ccccc2)CC1`, “inactive”.
With `C=CCn1nc(-c2ccccc2)c2c(C)onc2c1=O`, the B-score was -6.96 (active).
For `CCCNC(=O)CSc1nc(Cc2ccccc2)nc2ccccc12` the value was “inactive”; for `Cc1ccc2cc(/C=N/Nc3ccc(C(=O)O)cc3)c(Cl)nc2c1`, -14.6 (active).
For `Cc1cc(C(=O)NC2CCCc3c2cnn3-c2cccc(C)c2C)c(C)o1` (stereo not given) the value was “inactive”.
For `COc1ccc(NC(C(=O)Nc2cccc(C(C)=O)c2)c2ccccc2)cc1` (stereo not given) the value was “inactive”; for `O=C(Nc1cccc([N+](=O)[O-])c1)N1CCc2ccccc2C1`, “inactive”; for `Cc1ccc(S(=O)(=O)N2[C@@H](c3ccccc3F)C(C(=O)O)=CC[C@H]2c2ccc(Cl)cc2)cc1`, “inactive”.
Regarding `CCc1ccc(-c2cc3c(=O)n(CC(=O)NCCCN4CCN(Cc5ccccc5)CC4)nc(C)n3n2)cc1`, the B-score entry is “inactive”.
For `Cc1ccc([C@@H]2CC=C(C(=O)O)[C@H](c3cccc(Cl)c3)N2S(=O)(=O)c2ccc(C)cc2)cc1` the value was “inactive”.
As for `O=c1cc(CO)oc(C(Nc2cccc(C(F)(F)F)c2)c2ccccn2)c1O` (stereo not given), the entry is “inactive”.
Regarding `CN(C)S(=O)(=O)c1ccc(N2CCCC2)c(C(=O)NCc2ccccc2)c1`, the B-score entry was “inactive”.
On to `O=C1c2cccc3cccc(c23)C(=O)N1c1cccc(O)c1`, for which the B-score entry was “inactive”.
As for `CC1CCN(S(=O)(=O)c2nnc(NC(=O)COc3ccccc3F)s2)CC1`, the figure is -4.6 (active); as for `COc1ccc(CN2CCN(C(=O)CCC(=O)Nc3nnc(C(C)C)s3)CC2)cc1F`, “inactive”; as for `CCOC(=O)CSc1nnc(-c2ccc([N+](=O)[O-])cc2)o1`, “inactive”.
As to `COc1ccccc1OCCNc1cc(N2CCOCC2)ccc1[N+](=O)[O-]`, the B-score result was “inactive”.
`CCN(CC(=O)Nc1cc(Cl)ccc1C)C(=O)Cn1c(=O)cnc2ccccc21`: the B-score result was “inactive”.
For the molecule `CC1(C)Cc2cccc(OCC(=O)N3CCN(c4ccc([N+](=O)[O-])cc4)CC3)c2O1`, the B-score entry is “inactive”.
For `CC(=O)OCCN(CCCn1c(-c2ccncc2)nc2ccccc21)c1nc(-c2ccc(C)cc2)cs1`, the B-score result was “inactive”.
For `CCOC(=O)c1nn(-c2cccc(C)c2)cc1C(=O)c1ccccc1` the value was “inactive”; for `Cc1nnc(SCc2cc(=O)[nH]c(N3CCN(Cc4ccccc4)CC3)n2)s1`, “inactive”.
For the molecule `C/C(=N/NC(=O)CC(=O)N/N=C(\C)c1ccc([N+](=O)[O-])cc1)c1ccc([N+](=O)[O-])cc1`, the B-score entry is “inactive”.
As for `CCN1CCN(c2cc3nc(C)n(Cc4ccccc4)c(=O)c3cc2NC(=O)c2ccccc2F)CC1`, the B-score entry is “inactive”.
As for `Cc1ccc(C)n1NC(=O)c1ccc([N+](=O)[O-])cc1`, the entry is “inactive”.
For `C#C[C@]1(O)CC[C@H]2[C@@H]3CCC4=CC(=O)CC[C@@H]4[C@H]3CC[C@@]21CC` the value was “inactive”; for `COc1ccc(/C=N/NC(=O)c2cc(-c3cccc(C)c3)nc3ccccc23)cc1O`, “inactive”.
For `Cc1ccccc1OCC(=O)Nc1nc(C)c(C(=O)N(C)C)s1` the value was “inactive”; for `CCCn1c(O)c(CN2CCCC(C)C2)c(C)c(C#N)c1=O` (stereo not given), -5.29 (active).
On to `O=C(NCCc1csc(-c2ccccc2)n1)c1ccccc1F`, for which the B-score result is “inactive”.
As for `O=C(N/N=C/c1ccc([N+](=O)[O-])o1)c1cccc(S(=O)(=O)N2CCOCC2)c1`, the entry is “inactive”.
For `COc1ccc(-c2cc(C(F)(F)F)nc(S(C)(=O)=O)n2)cc1OC`, the B-score entry was “inactive”.
As to `Cc1nnc(SCC(=O)Nc2ccc(S(=O)(=O)Nc3ccc(Cl)nn3)cc2)s1`, the B-score result was “inactive”.
For `O=C(Cn1c(-c2cncs2)nc2ccccc21)NC1CCCC1` the value was -5 (active).
For `CCOC(=O)c1c(NC(=O)C(C)Sc2c[nH]c3ccccc23)sc2c1CCC2` (stereo not given) the value was “inactive”; for `COc1ccccc1C(=O)N/C(=C/c1ccco1)C(=O)Nc1ccc(C(=O)O)cc1`, “inactive”.
`Fc1ccccc1COc1ccccc1CNCc1ccncc1`: the B-score result is “inactive”.
For `CCCCc1nc2ccccc2c(=O)n1NC(=O)c1c(O)c2cccc3c2n(c1=O)CC3` the value was “inactive”; for `Cc1ccc(-c2cn(S(=O)(=O)c3cccc([N+](=O)[O-])c3)nc2N)cc1`, “inactive”; for `CC(=O)c1cc(-c2ccccc2)n(CCC(=O)NC2CCCCCC2)c1C`, “inactive”.
`CCOC(=O)c1c(N=CN(C)C)c(C#N)c2n1CCCC2`: the B-score result was “inactive”.
With `COc1ccc(COC(=O)c2ccc(Cl)c(S(=O)(=O)N3CCOCC3)c2)cc1F`, the B-score result is “inactive”.
